# In ChEMBL document CHEMBL5606460, “ASAP - DENV-2 NS2B-NS3 protease fluorescence single point” (2024):
# Among all 2,000 compounds or so, about 110 (5.5%) showed an effect of 50% or more. Shown is part of a subset that was picked to be rich in strong results.
# Biological target: Genome polyprotein (dengue virus type 2) (UniProt P29990)
# [1] = Thailand/16681/1984, Concentration 25.0 uM, Number of replicates 1.0
smiles,measurement,setting,value
CNC(=O)c1cn(S(=O)(=O)c2ccc(Oc3ccccc3Cl)cc2)c2ccc(Cl)cc12,inhibition,"Thailand/16681/1984, Concentration 49.5 uM, Number of replicates 2.0, Standard deviation 1.1380993582408887 %",0.625%
same,inhibition,"Thailand/16681/1984, Concentration 99.01 uM, Number of replicates 2.0, Standard deviation 1.0406365412270837 %",4.48%
same,inhibition,"Thailand/16681/1984, Concentration 198.0 uM, Number of replicates 2.0, Standard deviation 0.5161930213749926 %",12.8%
CNC(=O)c1nccnc1NS(=O)(=O)c1ccc(Oc2ccccc2Cl)cc1,inhibition,"Thailand/16681/1984, Concentration 49.5 uM, Number of replicates 2.0, Standard deviation 1.5095148361141704 %",0.146%
same,inhibition,"Thailand/16681/1984, Concentration 99.01 uM, Number of replicates 2.0, Standard deviation 1.499470483470751 %",2.7%
same,inhibition,"Thailand/16681/1984, Concentration 198.0 uM, Number of replicates 2.0, Standard deviation 0.45486328764545614 %",7.74%
CNC(=O)c1cc(Cl)c(OC)cc1NS(=O)(=O)c1ccc(Oc2ccccc2Cl)cc1,inhibition,"Thailand/16681/1984, Concentration 49.5 uM, Number of replicates 2.0, Standard deviation 1.7443589304782063 %",79.2%
same,inhibition,"Thailand/16681/1984, Concentration 99.01 uM, Number of replicates 2.0, Standard deviation 0.14348540542006383 %",98.5%
same,inhibition,"Thailand/16681/1984, Concentration 198.0 uM, Number of replicates 2.0, Standard deviation 0.05118043543332502 %",99.3%
CN1CCN(c2ccc(CCNc3ccccc3F)cc2)CC1,inhibition,"Thailand/16681/1984, Concentration 49.5 uM, Number of replicates 2.0, Standard deviation 1.1725472419342977 %",-4.52%
same,inhibition,"Thailand/16681/1984, Concentration 99.01 uM, Number of replicates 2.0, Standard deviation 1.0151129155310683 %",-3.89%
same,inhibition,"Thailand/16681/1984, Concentration 198.0 uM, Number of replicates 2.0, Standard deviation 0.9851713728804441 %",-1.99%
CNS(=O)(=O)c1ccc(CNCc2ccc(N3CCN(C)CC3)cc2)cc1,inhibition,"Thailand/16681/1984, Concentration 49.5 uM, Number of replicates 2.0, Standard deviation 0.2679515396874046 %",-1.41%
same,inhibition,"Thailand/16681/1984, Concentration 99.01 uM, Number of replicates 2.0, Standard deviation 0.0046358372348345115 %",-0.423%
same,inhibition,"Thailand/16681/1984, Concentration 198.0 uM, Number of replicates 2.0, Standard deviation 1.744466130987394 %",0.949%
CC(C)(C)OC(=O)N1CCOC[C@H]1CNCc1nnc2ccccn12,inhibition,"Thailand/16681/1984, Concentration 49.5 uM, Number of replicates 2.0, Standard deviation 3.6636813935617547 %",-2.66%
same,inhibition,"Thailand/16681/1984, Concentration 99.01 uM, Number of replicates 2.0, Standard deviation 2.060655687099608 %",-2.48%
same,inhibition,"Thailand/16681/1984, Concentration 198.0 uM, Number of replicates 2.0, Standard deviation 3.020799081222525 %",-1.72%
CC(C)Cn1cccc(C(=O)Nc2ccncc2)c1=O,inhibition,"Thailand/16681/1984, Concentration 49.5 uM, Number of replicates 2.0, Standard deviation 1.6949837288603 %",4.6%
same,inhibition,"Thailand/16681/1984, Concentration 99.01 uM, Number of replicates 2.0, Standard deviation 0.80587134576346 %",8.75%
same,inhibition,"Thailand/16681/1984, Concentration 198.0 uM, Number of replicates 2.0, Standard deviation 0.4281674737986559 %",16%
Cc1cc(CO)c2cccc(Cc3ccccc3NC(=O)Cc3csc(Cc4ccccc4)n3)c2n1,inhibition,"Thailand/16681/1984, Concentration 49.95 uM, Number of replicates 2.0, Standard deviation 1.2441700790071646 %",-0.54%
same,inhibition,"Thailand/16681/1984, Concentration 99.9 uM, Number of replicates 2.0, Standard deviation 1.3300226430755788 %",0.901%
O=Cc1ccc(N2CCC(C(=O)N3CCC(O)(c4ccc(Br)cc4)CC3)CC2)cc1,inhibition,[1],14.6%
O=Cc1ccc(N2CCC(C(=O)NCc3cccc([N+](=O)[O-])c3)CC2)cc1,inhibition,[1],11%
NC(=O)c1ccc(Cl)c(NC(=O)C2CCN(c3ccc(C=O)cc3)CC2)c1,inhibition,[1],13.8%
Cc1cc(CO)c2cccc(Cc3cccc(NC(=O)Cc4cccc(CN)c4)c3)c2n1,inhibition,"Thailand/16681/1984, Concentration 49.95 uM, Number of replicates 2.0, Standard deviation 1.5571170041089204 %",9.22%
same,inhibition,"Thailand/16681/1984, Concentration 99.9 uM, Number of replicates 2.0, Standard deviation 3.140543082582705 %",20.8%
NCc1cccc(NC(=O)[C@@H](NC(=O)OCc2ccccc2)C(C2CCC2)C2CCC2)c1,inhibition,"Thailand/16681/1984, Concentration 49.5 uM, Number of replicates 2.0, Standard deviation 1.0931409988329541 %",0.575%
same,inhibition,"Thailand/16681/1984, Concentration 99.01 uM, Number of replicates 2.0, Standard deviation 7.259842534821406 %",21.9%
same,inhibition,"Thailand/16681/1984, Concentration 198.0 uM, Number of replicates 2.0, Standard deviation 0.026391345013157583 %",99.8%
CC(C)(C)[C@@H](NC(=O)OCc1ccccc1)C(=O)Nc1cccc(CN)c1,inhibition,"Thailand/16681/1984, Concentration 49.5 uM, Number of replicates 2.0, Standard deviation 1.83793572376561 %",-6.76%
same,inhibition,"Thailand/16681/1984, Concentration 99.01 uM, Number of replicates 2.0, Standard deviation 1.8206757463634287 %",-7.66%
same,inhibition,"Thailand/16681/1984, Concentration 198.0 uM, Number of replicates 2.0, Standard deviation 1.2664180516369132 %",-8.05%
NCc1cccc(NC(=O)[C@@H](NC(=O)OCc2ccccc2)C2CCCCC2)c1,inhibition,"Thailand/16681/1984, Concentration 49.5 uM, Number of replicates 2.0, Standard deviation 3.75421470496627 %",-3.1%
same,inhibition,"Thailand/16681/1984, Concentration 99.01 uM, Number of replicates 2.0, Standard deviation 3.4431804249233626 %",-1.76%
same,inhibition,"Thailand/16681/1984, Concentration 198.0 uM, Number of replicates 2.0, Standard deviation 6.458747607105988 %",79.9%
CC(C)C[C@@H](NC(=O)OCc1ccccc1)C(=O)Nc1cccc(CN)c1,inhibition,"Thailand/16681/1984, Concentration 49.5 uM, Number of replicates 2.0, Standard deviation 3.1792600205617827 %",-4.42%
same,inhibition,"Thailand/16681/1984, Concentration 99.01 uM, Number of replicates 2.0, Standard deviation 3.3347078817009965 %",-3.69%
same,inhibition,"Thailand/16681/1984, Concentration 198.0 uM, Number of replicates 2.0, Standard deviation 3.065424880922284 %",-2.71%
C[C@@H](NC(=O)OCc1ccccc1)C(=O)Nc1cccc(CN)c1,inhibition,"Thailand/16681/1984, Concentration 49.5 uM, Number of replicates 2.0, Standard deviation 1.8366578313187596 %",-7.57%
same,inhibition,"Thailand/16681/1984, Concentration 198.0 uM, Number of replicates 2.0, Standard deviation 1.0835833369227144 %",-9.56%
NCc1cccc(NC(=O)[C@@H](CO)NC(=O)OCc2ccccc2)c1,inhibition,"Thailand/16681/1984, Concentration 49.5 uM, Number of replicates 2.0, Standard deviation 0.4735169770341957 %",-3.34%
same,inhibition,"Thailand/16681/1984, Concentration 99.01 uM, Number of replicates 2.0, Standard deviation 2.1222171442022573 %",-3.24%
same,inhibition,"Thailand/16681/1984, Concentration 198.0 uM, Number of replicates 2.0, Standard deviation 1.1527028197814282 %",-3.94%
